# Compound activity as filed in PubChem.
# Rows were chosen to be rich in hits. Some 12% of all compounds tested hit in one or more screens of this group.
# JMJD2A Tudor = qHTS Assay for Inhibitors of JMJD2A-Tudor Domain. Lysine-specific demethylase 4A (Homo sapiens), O75164. AlphaScreen JMJD2A-Tudor / H3K4me3 peptide binding. Potency, µM (highest dose often 114 µM), inactives show at the highest dose activity change, negative = inhibition, actives largely listed as inhibitors. 390,000 tested, 4.4% active; further: on the % scale 0 is the no-effect control and ±100 the full control effect; nearly all actives have a fitted effect of over 50% in size
# HP1b binding inh = HTS for Inhibitors of HP1-beta Chromodomain Interactions with Methylated Histone Tails; Chromobox protein homolog 1 (Homo sapiens), P83916; AlphaScreen HP1-beta / biotin-H3K9me3 peptide binding; Potency, µM (series often up to 114 µM), without a hit: at the top dose activity change, negative = inhibition, actives largely listed as inhibitors; 390,000 tested, 0.56% active; AID 540317, 2011; further: nearly all actives have a fitted effect of over 70% in size
# Target sequence (P83916 whole entry, looked up): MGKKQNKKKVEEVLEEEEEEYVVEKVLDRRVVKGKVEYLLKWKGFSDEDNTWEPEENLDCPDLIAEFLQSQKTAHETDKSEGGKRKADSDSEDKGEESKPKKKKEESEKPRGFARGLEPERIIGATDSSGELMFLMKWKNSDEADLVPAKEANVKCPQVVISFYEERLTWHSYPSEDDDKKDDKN
#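 HP1-beta protein (50 nM final) preincubated 30 min at room temperature with biotinylated H3(1-18)K9me3 peptide (50 nM) in PBS pH 7.4, 0.01% Tween-20, then compound added for 30 min. AlphaScreen streptavidin donor/nickel chelate acceptor beads (10 ug/mL final), 30 min dark, luminescence read.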
# BAZ2B inh = qHTS Assay for Inhibitors of BAZ2B; Potency, µM (top dose mostly 114 µM), inactives show at the top dose activity change, negative = inhibition, hits mostly inhibitors; AID 504333, 2011; AlphaScreen BAZ2B-H3K14Ac peptide displacement; 360,000 tested, 4.4% active; Bromodomain adjacent to zinc finger domain protein 2B (Homo sapiens), Q9UIF8; further: on the % scale 0 is the no-effect control and ±100 the full control effect; nearly all actives have a fitted effect of over 60% in size
#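 AlphaScreen displacement: compounds (up to 110uM) incubated 30 min at room temperature with a preformed 50 nM BAZ2B/50 nM biotinylated H3K14Ac peptide complex in PBS pH 7.4 with Tween-20. Donor and acceptor beads at 10 ug/mL final added, 20 min light-protected before reading.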
# L3MBTL1 inh = qHTS Assay for the Inhibitors of L3MBTL1. Lethal(3)malignant brain tumor-like protein 1 (Homo sapiens), Q9Y468. AlphaScreen L3MBTL1–H3K9me1 peptide binding. Potency, µM (highest dose often 57.1 µM), inactives show at the highest dose activity, negative = inhibition, usual class: inhibitors. 230,000 tested, 0.66% active. AID 485360, 2010; further: on the % scale 0 is the no-effect control and ±100 the full control effect; nearly all actives have a fitted effect of over 60% in size
#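 L3MBTL1 (50 nM) pre-complexed 30 min with biotinylated H3(1-15)K9me1 peptide (75 nM), then compounds added for 30 min at room temperature; AlphaScreen streptavidin donor/nickel chelate acceptor beads (10 ug/mL final) read after 30 min dark incubation.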
# G9a inh = qHTS Assay for Inhibitors of Histone Lysine Methyltransferase G9a. Histone-lysine N-methyltransferase EHMT2 (Homo sapiens), Q96KQ7. G9a H3K9 monomethylation, AlphaScreen, 2 h. Potency, µM (series often up to 102 µM), inactives show top-dose activity, negative = inhibition, actives largely listed as inhibitors. 350,000 tested, 8.8% active. AID 504332, 2011; further: on the % scale 0 is the no-effect control and ±100 the full control effect; nearly all actives have a fitted effect of over 75% in size
# Target sequence (Q96KQ7 913-1193 limits assumed): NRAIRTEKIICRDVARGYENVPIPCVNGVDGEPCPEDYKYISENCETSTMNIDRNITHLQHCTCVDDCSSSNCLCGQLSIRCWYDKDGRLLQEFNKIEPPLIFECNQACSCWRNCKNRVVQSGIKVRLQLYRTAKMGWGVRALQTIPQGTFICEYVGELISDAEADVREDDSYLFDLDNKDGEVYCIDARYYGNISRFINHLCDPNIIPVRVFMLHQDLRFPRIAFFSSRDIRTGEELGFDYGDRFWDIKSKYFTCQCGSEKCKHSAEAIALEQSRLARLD
#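 Methyltransferase reactions run at room temperature for 2 h (20 nM enzyme, 500 nM biotin-H3K9 peptide, 20 uM SAM) after a 15 min compound preincubation; product detected by AlphaScreen beads and anti-H3K9me1 antibody.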
# Sfp PPTase inh = qHTS Assay for Inhibitors of Bacillus subtilis Sfp phosphopantetheinyl transferase (PPTase); 4'-phosphopantetheinyl transferase ffp (Bacillus subtilis), Q9F4F7; Biochemical Sfp PPTase activity, qHTS; Potency, µM, for inactives: largest response in the series, negative = inhibition, usual class: inhibitors; 310,000 tested, 3.5% active; AID 1490, 2009;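 further: the enzyme is Sfp with the accession as filed and its product quenches rhodamine fluorescence; 0% = enzyme reaction without inhibitor and -100% = no enzyme wells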
#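 Reaction rates are the 30-min fluorescence difference (ex 525, em 598 nm) in wells containing 15 nM Sfp, 5 uM rhodamine-CoA and 12.5 uM BHQ-2-YbbR at pH 7.6 with 10 mM MgCl2.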
# The depositor's hits bear a star; ? = inconclusive; . = not tested or not shown; [ ] = another dose, or the depositor's remark. The call rests on the fitted dose curve; in most records, active means well fitted curve in the direction sought with a large enough effect; inconclusive means small, poorly fitted or top-dose-only effect, or another doubt; inactive means no such curve, though single readings can be large; an effect the other way counts as inactive or inconclusive. Potency means the concentration at half of the fitted maximal effect.
SMILES,JMJD2A Tudor,HP1b binding inh,BAZ2B inh,L3MBTL1 inh,G9a inh,Sfp PPTase inh
COc1cc(CCC(=O)OCC(=O)Nc2ccc(F)c(F)c2)cc(OC)c1OC,-10.7%,6.5%,-4.1%,.,13.2%,16.0%
CCOC(=O)c1c(-c2ccc(C)cc2)csc1NC(=S)NC(=O)c1ccccc1,?,2.9%,-29.3%,3.5%,-11.5%[59 µM],21.0%
O=C(O)c1cccnc1SCc1ccc([N+](=O)[O-])cc1,2.3%,62.5%,-5.9%,.,-2.1%,16.3%
CC(Sc1nnc2ccccn12)C(=O)Nc1ccc(N2CCOCC2)cc1 (stereo unspecified),-15.2%,9.4%[57 µM],.,0.8%,.,.
COC(=O)[C@@]1(Cc2ccc(OC)cc2)[C@H]2c3cc(C(=O)N4CCCC4)n(CCSCCO)c3C[C@H]2CN1C(=O)c1ccccc1,-15.7%,30.6%,?,-11.9%,35.5µM*,-13.4%
Cc1ccc(NC(=O)Cn2ccn(Cc3ccc(Cl)cc3)c(=O)c2=O)cc1C,0.7%,35.0%,4.6%,.,3.6%[59 µM],.
CCOc1ccc(C(=O)N2CCN(c3ncccn3)CC2)cc1,-16.9%,20.1%,.,.,.,.
COc1ccc(C(=S)N2CCN(C)CC2)cc1,1.7%,-7.5%,11.1%,.,-7.4%[12.7 µM],25.1µM*
Cc1cc(C)cc(NC(=O)CSc2ccc(-c3cccs3)nn2)c1,-16.8%,39.6%,-27.0%,-3.2%,22.4µM*,1.3%
COC(=O)[C@@]1(Cc2ccc(OC)cc2)[C@H]2c3cc(C(=O)N4CCCC4)n(CCc4ccc(O)c(OC)c4)c3C[C@H]2CN1C(=O)c1ccccc1,.,.,.,.,.,0.7%
CCOc1cc(N2CCOCC2)c(OCC)cc1NC(=O)C(C)Oc1ccccc1 (stereo unspecified),35.5µM*,-16.7%[57 µM],.,-26.4%,.,.
COc1ccc(C2=CSC3=NNC4(CCCCC4)NN23)cc1,-34.4%,?,?,-7.6%,39.8µM*,-23.5%
Cc1nn(-c2cccc(Cl)c2)c2nc(-c3cccnc3)cc(C(F)(F)F)c12,13.8%,55.0%,5.2%,.,-4.1%[59 µM],.
COC(=O)[C@@]1(Cc2ccc(OC)cc2)[C@H]2c3cc(C(=O)N(C)C)n(CCSCCO)c3C[C@H]2CN1C(=O)c1ccccc1,-25.5%,18.3%,?,-8.1%,56.2µM*,5.4%
CC(=O)Nc1ccc(C2C(=O)c3ccccc3C2=O)cc1,-24.9%,-17.3%,-36.4%,-8.5%,50.1µM*,3.3%
O=C1CC(c2ccco2)CC(O)=C1C=Nc1ccc(Br)cc1 (stereo unspecified),-14.0%,8.8%,-37.5%,.,14.1µM*,56.2µM*
N#Cc1ccccc1OCCCNC1CCCC1,-100.0%,?,?,7.0%,20µM*,25.1%
COc1cccc(CN2CCN(CCc3ccccc3)C(CCO)C2)c1OC (stereo unspecified),-2.0%,31.5%,3.3%,5.8%,-2.8%[0.501 µM],4.4%
O=C(/C=C/c1ccc(Br)o1)OCc1nc2ccsc2c(=O)[nH]1,39.8µM*,-65.8%,39.8µM*,3.16µM*,18.5%[0.501 µM],.
CCCCNC(=O)c1cc2cccc([N+](=O)[O-])c2[nH]1,-26.8%,16.5%,?,.,50.1µM*,-20.1%
O=C(O)CN1C(=O)SC(Nc2ccccc2)C1=O (stereo unspecified),-4.4%,12.4%,-4.9%,6.0%,?,15.2%
CCCCc1ccc(C2C(C#N)=C(N)SC(N)=C2C#N)s1,.,.,50.1µM*,-13.4%,?,56.2µM*
O=C(c1ccc(C(F)(F)F)cc1)N1CCC(=O)N(C(COCc2ccccc2)Cc2ccccc2)CC1 (stereo unspecified),-15.0%,49.8%,-38.5%,-2.3%,56.2µM*,3.2%
Cc1ccc(C(=O)c2cn(Cc3ccccc3)c3nc(C)ccc3c2=O)cc1,-12.6%,15.9%,-11.5%,.,-5.6%[59 µM],.
CC(C)(C)NC(=O)C(c1ccncc1)N(Cc1ccco1)C(=O)c1ccc(-c2ccccc2)[nH]1 (stereo unspecified),50.1µM*,?,?,-15.7%,22.4µM*,-90.1%
SMILES,JMJD2A Tudor,HP1b binding inh,BAZ2B inh,L3MBTL1 inh,G9a inh,Sfp PPTase inh
CC1CCN(c2oc(-c3ccc(COc4ccccc4)o3)nc2C#N)CC1,?,-15.3%,?,.,5.01µM*,.
O=[N+]([O-])c1cccnc1SCc1ccccc1,14.1µM*,35.5µM*,31.6µM*,.,44.7µM*,4.6%
COC(=O)C1=C(C(=O)OC)[C@]2([C@H]3CC=CCN[C@@H](Cc4ccccc4)C(=O)N3Cc3ccccc3)C=C[C@H]1O2,-28.9%,5.1%,.,.,.,.
CCOc1ccc(-c2nnc(-c3ccncc3)o2)cc1,50.1µM*,?,-35.8%,1.7%,-30.1%,8.5%
COCCCN(C(=S)NC(=O)c1ccc(Br)cc1)c1c(N)n(Cc2ccccc2)c(=O)[nH]c1=O,-24.8%,-13.8%,-9.5%,-2.7%,50.1µM*,16.4%
COc1cccc(CNC(=O)Cn2ncn3cccc3c2=O)c1OC,-16.3%,26.7%,-29.6%,-3.1%,5.8%,8.6%
CC(=O)c1cccc(Nc2nc(N3CCOCC3)nc(N3CCOCC3)n2)c1,-9.7%,0.2%,?,.,.,19.4%
O=c1[nH]c2cc(C(F)(F)F)c(N3CCOCC3)cc2n(CP(=O)(O)O)c1=O,.,.,.,.,5.8%[59 µM],22.8%
CCn1c(CN2CCC(C)CC2)nc2cc(NC(=O)c3cccc([N+](=O)[O-])c3)ccc21,56.2µM*,44.1%,-8.3%,.,3.4%[59 µM],.
O=C(c1cc([N+](=O)[O-])cc([N+](=O)[O-])c1)N(Cc1nnc(-c2ccccc2Cl)o1)C1CC1,?,14.8%,-30.0%,-7.0%,?,3.1%
COC(=O)[C@@]1(Cc2ccccc2)[C@H]2c3cc(C(=O)N(C)C)n(Cc4ccccc4)c3C[C@H]2CN1C(=O)c1ccccc1,.,.,.,.,.,-4.1%
CCCn1c(N)c(C(=O)CN(C)CC(=O)Nc2cc(C)ccc2C)c(=O)[nH]c1=O,-4.1%,25.0%,-4.8%,2.1%,50.1µM*,.
